# Measured values: PubChem BioAssay (NCATS)
# Records with an inconclusive call do not appear. Where a call stands in place of a potency, no number is given. Values without a mark were called inactive. Active and inactive are the calls of the source. Unless noted, calls follow the shape of the dose curve; as a rule, active = well fitted curve in the direction sought with a large enough effect; inconclusive = small, poorly fitted or top-dose-only effect, or another doubt; inactive = no such curve, though single readings can be large; an effect the other way counts as inactive or inconclusive.
# Tests used:
# [1] = Primary qHTS for inhibitors of La Crosse Virus (LACV) - induced cell death in SH-SY5Y cells (AID 1508616); details: SH-SY5Y LACV cytopathicity rescue, ATP luminescence, 6 d; series mostly up to 9.63 µM;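 also: top concentration of the series differs between compounds; higher means more rescue of cells from virus-induced death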
# How it was run: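 Luminescent ATP readout (ATPLite 1step, 5 min room temperature) measured rescue from LACV-induced death after 6 days of infection at 0.01 MOI; normalized to infected DMSO wells and uninfected DMSO wells.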
# [2] = target: Calcium and integrin-binding protein 1 (Homo sapiens) (UniProt Q99828); experiment: Validation qHTS for Identification of Calcium Integrin Binding protein 1 (CIB1) Competitor (AID 1508618); details: CIB1-GST / FITC-alphaIIb peptide fluorescence polarization; series mostly up to 114 µM
# How it was run: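 In this qHTS validation, the LOPAC set (up to 114 uM) was tested for blocking CIB1 binding to a fluorescein-tagged alphaIIb peptide, with FP detection at 480/540 nm.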
# [3] = Primary qHTS for small molecule stabilizers of the endoplasmic reticulum resident proteome: Secreted ER Calcium Modulated Protein (SERCaMP) assay (AID 1508630); details: SH-SY5Y GLuc-SERCaMP (Gaussia luciferase released on ER calcium loss) secretion, thapsigargin, luminescence; series mostly up to 38.4 µM
# How it was run: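 GLuc-SERCaMP-expressing SH-SY5Y cells, pretreated 16 h with compound, are challenged with thapsigargin to empty ER calcium stores; after 4 h, coelenterazine is added directly to the medium and luminescence is imaged.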
# [4] = Counterscreen qHTS for small molecule stabilizers of the endoplasmic reticulum resident proteome: GLuc-NoTag assay (AID 1508627); details: Gaussia luciferase NoTag secretion counterscreen, luminescence, thapsigargin 100 nM for final 4 h; series mostly up to 76.4 µM;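 also: SH-SY5Y cells given compound then 100 nM thapsigargin to empty ER calcium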
# How it was run: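 SH-SY5Y cells stably expressing constitutively secreted GLuc without SERCaMP tag, exposed to compound for 19 hr, then to 100 nM thapsigargin for 4 hr at 37C. Medium luciferase was read by coelenterazine luminescence without lysis.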
# [5] = Cell Viability qHTS for small molecule stabilizers of the endoplasmic reticulum resident proteome (AID 1508629); details: cell viability counter-screen, 100 nM thapsigargin for final 4 h;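 also: human SH-SY5Y neuroblastoma cells carrying the GLuc-SERCaMP reporter; compound exposure about 46 h in total before the viability read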
# [6] = Confirmatory qHTS for activators (rescue) of SARS-CoV-2 Cytopathic Effect (CPE) (AID 1508606; calls by dose curve; also: nearly all actives have a fitted effect of over 70% in size); details: Vero E6 SARS-CoV-2 CPE rescue, viability luminescence; series mostly up to 20 µM
# [7] = target: Calcium and integrin-binding protein 1 (Homo sapiens) (UniProt Q99828); experiment: Primary qHTS for Identification of Calcium Integrin Binding Protein 1 (CIB1) Competitor (AID 1508620); details: CIB1-GST / FITC-alphaIIb peptide fluorescence polarization; series mostly up to 114 µM;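 also: GST tagged CIB1 binding a fluorescein labelled alphaIIb integrin peptide tracer; top concentration of the series differs between compounds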
# How it was run: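 Fluorescence polarization competition: GST-tagged CIB1 (1 uM final) preincubated with compound 15 min at room temperature, then FITC-labelled alphaIIb peptide (100 nM final) added. After 15 min at room temperature, polarization read at Ex 480/Em 540.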
# [8] = Confirmatory qHTS for small molecule stabilizers of the endoplasmic reticulum resident proteome: Secreted ER Calcium Modulated Protein (SERCaMP) assay (AID 1508628); details: SERCaMP secreted luciferase ER calcium/proteostasis reporter; series mostly up to 76.3 µM; also: potency is read from the fitted curve at half-maximal effect; nearly all actives have a fitted effect of over 40% in size
# How it was run: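 We seeded SH-SY5Y-GLuc-SERCaMP cells, added compounds (three concentrations in the primary run, eleven up to 76.6 uM in confirmation), incubated 16 h, depleted ER calcium with thapsigargin, and read luciferase 4 h later.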
# Sequence of Calcium and integrin-binding protein 1 (Homo sapiens) (Q99828 whole entry, looked up): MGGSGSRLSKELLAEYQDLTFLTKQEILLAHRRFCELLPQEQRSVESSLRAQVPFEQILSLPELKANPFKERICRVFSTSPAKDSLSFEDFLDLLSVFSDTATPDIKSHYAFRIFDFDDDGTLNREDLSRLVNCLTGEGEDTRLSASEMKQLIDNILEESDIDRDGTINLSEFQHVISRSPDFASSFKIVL
structure (smiles),measurement,setting,value
CCN1C[C@@]2(COC)C3[C@@H](OC)C4[C@@H]1C3([C@@H]1C[C@]3(O)[C@H](OC(=O)c5ccccc5)[C@@H]1[C@]4(OC(C)=O)[C@@H](O)[C@@H]3OC)[C@H](OC)C[C@H]2O,Potency,[1],inactive
same,Potency,[2],inactive
same,outcome,[3],inactive
NNC(N)=O,Potency,[1],inactive
same,Potency,[2],inactive
C[N+]1(C)CCc2cc3c(cc2[C@H]1[C@@H]1OC(=O)c2c1ccc1c2OCO1)OCO3,Potency,[1],inactive
same,Potency,[2],inactive
CCCN(CCC)CCc1ccc(O)c(O)c1,Potency,[1],inactive
same,Potency,[2],inactive
OC1CCCCC1N1CCC(c2ccccc2)CC1 (stereo not given),Potency,[1],inactive
same,Potency,[2],inactive
same,outcome,[3],inactive
CN1CCc2cccc(Cl)c2CC1,Potency,[1],inactive
C[C@H](N)CN1CCc2ccc(Br)cc21,Potency,[1],inactive
same,Potency,[2],inactive
same,outcome,[4],inactive
same,max response,[5],-3.5%
N#CCCN,Potency,[1],inactive
CO[C@H]1CC=C2CCN3CCC4=C(CC(=O)OC4)[C@]23C1,Potency,[1],inactive
same,Potency,[2],inactive
same,outcome,[3],inactive
Cc1o[nH]c(=O)c1CC(N)C(=O)O (stereo not given),Potency,[1],inactive
same,Potency,[2],inactive
same,outcome,[3],inactive
CC(N)Cc1c[nH]c2ccc(O)cc12 (stereo not given),Potency,[1],inactive
same,Potency,[2],inactive
N[C@@H](Cn1ccc(=O)[nH]c1=O)C(=O)O,Potency,[1],inactive
c1ccc2c(N3CCNCC3)cccc2c1,Potency,[1],inactive
same,Potency,[2],inactive
same,outcome,[4],inactive
CCCN1CC[C@@H]2c3cc(O)ccc3CC[C@@H]21,Potency,[1],inactive
same,Potency,[2],inactive
same,outcome,[3],inactive
NCCc1ccc(S(=O)(=O)F)cc1,Potency,[1],inactive
C#CCN[C@H](C)Cc1ccccc1,Potency,[1],inactive
same,Potency,[2],inactive
CC(C)(C)c1cc(C=C(C#N)C#N)cc(C(C)(C)C)c1O,Potency,[1],inactive
same,Potency,[2],inactive
same,outcome,[3],inactive
CC[C@H]1CN2CC[C@H]1C[C@@H]2[C@@H](O)c1ccnc2ccc(OC)cc12,outcome,[6],inactive
same,Potency,[7],inactive
NC(Cc1cc(O)c(O)cc1O)C(=O)O (stereo not given),Potency,[1],inactive
NCCc1c[nH]c2ccc(C(N)=O)cc12,Potency,[1],inactive
same,Potency,[2],inactive
same,outcome,[3],inactive
CC(=O)c1c(O)c(C)c(O)c(Cc2c(O)c3c(c(C(=O)/C=C/c4ccccc4)c2O)OC(C)(C)C=C3)c1O,Potency,[1],inactive
COc1ccc2c(c1)C13CCCCC1C(C2)N(C)CC3 (stereo not given),Potency,[1],inactive
same,Potency,[2],inactive
same,outcome,[4],inactive
same,Potency,[8],2000 nM (active)
